According to PubChem BioAssay (Tox21):
Values without a mark were called inactive. Entries that show only a call come without a potency. The source made the active and inactive calls. Calls come from the whole dose curve.

Target: Gonadotropin-releasing hormone receptor (Homo sapiens) (UniProt P30968)
Test: Human gonadotropin-releasing hormone receptor (GnRHR) small molecule agonists, calcium flux assay in GnRHR-HEK293 cells (AID 1920063); note: nearly all actives have a fitted effect of over 35% in size
In short: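 Stable human GnRHR HEK293 line. 18 h plating, then calcium dye for 1 h at 37 C. Agonist-mode compound addition from DMSO stocks; fluorescence monitored 3 min.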

Chain of Gonadotropin-releasing hormone receptor (Homo sapiens) (P30968 whole entry, looked up): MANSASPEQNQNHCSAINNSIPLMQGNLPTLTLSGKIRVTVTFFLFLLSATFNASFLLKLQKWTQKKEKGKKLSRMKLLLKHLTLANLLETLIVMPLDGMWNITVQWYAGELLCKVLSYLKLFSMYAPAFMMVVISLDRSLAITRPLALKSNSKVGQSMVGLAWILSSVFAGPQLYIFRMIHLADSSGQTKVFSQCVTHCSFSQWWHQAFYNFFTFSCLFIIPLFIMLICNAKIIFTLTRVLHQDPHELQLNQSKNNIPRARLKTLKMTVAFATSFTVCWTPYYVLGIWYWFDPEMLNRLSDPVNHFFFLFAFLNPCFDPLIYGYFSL

| SMILES | Potency | activity change |
| --- | --- | --- |
| CC(O)(CS(=O)(=O)c1ccc(F)cc1)C(=O)Nc1ccc(C#N)c(C(F)(F)F)c1 (stereo unspecified) | inactive |  |
| CCC(C)Nc1c([N+](=O)[O-])cc(C(C)(C)C)cc1[N+](=O)[O-] (stereo unspecified) | inactive |  |
| CCOP(=S)(OCC)SCSc1ccc(Cl)cc1 | inactive |  |
| Nc1c(Br)cc(Br)c2c1C(=O)c1ccccc1C2=O |  | 1.8% [at 11.8 µM, stronger effect = higher value] |
| C#CC(C)(C)O | inactive |  |
| CNC(=O)/C=C(\C)OP(=O)(OC)OC | inactive |  |
| CC(C)CC#N | inactive |  |
| CCCCN(CCCC)C(=S)[S-].CCCCN(CCCC)C(=S)[S-].[Ni+2] | inactive |  |
| CC(C)(C)C(O)C(Oc1ccc(Cl)cc1)n1cncn1 (stereo unspecified) | inactive |  |
| FC(Cl)(Cl)C(F)(Cl)Cl | inactive |  |
| O=C1CN=C(c2ccccc2)c2cc(Cl)ccc2N1CC1CC1 | inactive |  |
| [Cl][Sb]([Cl])[Cl] | inactive |  |
| C=CCOC(=O)c1ccccc1N | inactive |  |
| Cc1cc2c3c(c1)C(c1ccccc1)=N[C@@H](NC(=O)c1ccncc1)C(=O)N3CC2 | inactive |  |
| CCC1(CCC(C)C)C(=O)NC(=O)NC1=O | inactive |  |
| OCCBr | inactive |  |

| SMILES | Potency | activity change |
| --- | --- | --- |
| CC(C)(C)C(=O)C(Oc1ccc(Cl)cc1)n1cncn1 (stereo unspecified) | inactive |  |
| CC(=O)NC1CCSC1=O (stereo unspecified) | inactive |  |
| O=C(O)COc1ccc(Cl)cc1 | inactive |  |
| O=C(O)CBr | inactive |  |
| CCCCCCBr | inactive |  |
| Clc1cc(C(Cl)(Cl)Cl)cnc1Cl | inactive |  |
| Clc1ccc(C(Cl)(Cl)Cl)cc1Cl | inactive |  |
| O=[N+]([O-])c1ccc(Cl)c(Cl)c1Cl | inactive |  |
| NC(=O)CI | inactive |  |
| CC1(C)CON(Cc2ccccc2Cl)C1=O | inactive |  |
| c1ccc(OCC2CO2)cc1 (stereo unspecified) | inactive |  |
| CCS(=O)(=O)c1cccnc1S(=O)(=O)NC(=O)Nc1nc(OC)cc(OC)n1 | inactive |  |
| Cn1sc(Cl)cc1=O | inactive |  |
| CC(=O)OC(c1ccccc1)C(Cl)(Cl)Cl (stereo unspecified) | inactive |  |
| C=CC(=O)OC | inactive |  |
